Tau ThT inhib = tau fibrillization inhibition (ThT binding); P10636; recombinant tau K18 P301L, heparin-induced fibrillization, ThT fluorescence; Potency, µM (highest dose often 57.4 µM), inactives show top-dose activity, negative = inhibition, hits mostly inhibitors; hit rate 2.1% among 270,000; AID 1460; also: potency is read from the fitted curve at half-maximal effect; nearly all actives have a fitted effect of over 55% in size
Target sequence (P10636 561-689 P618L limits assumed): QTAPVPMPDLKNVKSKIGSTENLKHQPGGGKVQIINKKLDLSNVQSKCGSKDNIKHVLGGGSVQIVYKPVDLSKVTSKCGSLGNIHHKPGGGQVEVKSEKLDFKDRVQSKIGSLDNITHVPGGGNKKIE
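Recombinant human tau K18 fragment […] carrying P301L, 15 uM unlabeled plus 0.24 uM Alexa 594-labeled, was fibrillized with 20 uM heparin in 100 mM sodium acetate pH 7 for 6 hr at 37 C; 30 uM ThT fluorescence read after 1 hr.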
Sfp inh = Sfp phosphopantetheinyl transferase inhibition; Q9F4F7; Biochemical Sfp PPTase activity, qHTS; Potency, µM, inactives show largest response in the series, negative = inhibition, usual class: inhibitors; hit rate 3.5% among 310,000;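 also: the enzyme is Sfp with the accession as filed and its product quenches rhodamine fluorescence; potency is read from the fitted curve at half-maximal effect; 0% = enzyme reaction without inhibitor and -100% = no enzyme wells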
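Fluorescence-quenching assay with 15 nM Sfp, 5 uM rhodamine-CoA and 12.5 uM BHQ-2-labelled ybbR peptide in pH 7.6 Hepes/MgCl2 buffer. Enzyme was pre-incubated with compound for 15 min at room temperature. Rate was taken from the 30-min fluorescence change (525/598 nm).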
FBPA coupling cs = coupling enzyme interference in Giardia aldolase counter-screen | coupling enzyme system counterscreen, AmpLite Red fluorescence | activity change, negative = inhibition, % at 58.2 µM, hits read low | hit rate 0.67% among 290,000 | AID 2472; in the data active = activity change below about -30%
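Compounds tested against the coupling enzymes alone at 57.5 uM final; readout was AmpLite Red fluorescence (525/598 nm) after 20 min at RT.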
Tau fluor counter = counter-screen for tau fibril formation inhibitors; Potency, µM (top dose mostly 57.7 µM), without a hit: top-dose activity change, negative = decrease; AID 1463; tau K18 P301L Alexa594 fluorescence, heparin fibrillization; hit rate 0.93% among 280,000; also: potency is read from the fitted curve at half-maximal effect; nearly all actives have a fitted effect of over 55% in size
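Human tau K18 P301L (15 uM unlabeled, 0.24 uM Alexa 594-labeled) in 100 mM sodium acetate pH 7 with 20 uM heparin, 6 hr at 37 C. ThT 30 uM added, 1 hr ambient; Alexa 594 FP and total fluorescence read at 555/632 nm.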
Tau fibril FP = blocks human tau fibril formation measured by polarization; AID 1468; hit rate 0.39% among 280,000; Potency, µM (series often up to 57.7 µM), for inactives: at the highest dose activity, negative = inhibition, hits mostly inhibitors; K18 P301L tau heparin fibrillization, Alexa594 FP, 6 h; P10636; also: potency is read from the fitted curve at half-maximal effect; nearly all actives have a fitted effect of over 55% in size
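FP of Alexa 594-tau after heparin (20 uM) induction. Substrate: human K18 P301L, 15 uM unlabeled, 0.24 uM labeled. Buffer 100 mM sodium acetate pH 7. 6 hr, 37 C.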
Starred values were filed as active, the others as inactive; ? = inconclusive; / = not tested or not shown; ! = repeats disagree; [ ] = another dose, or the depositor's remark. The list is not random: actives were taken first. Their share in the collection is about 5.2%. Unless noted, calls follow the shape of the dose curve; as a rule, active = well fitted curve in the direction sought with a large enough effect; inconclusive = small, poorly fitted or top-dose-only effect, or another doubt; inactive = no such curve, though single readings can be large; an effect the other way counts as inactive or inconclusive. Unless noted, % is scaled to controls: 0 for no effect and ±100 for the full control effect.

SMILES	Tau ThT inhib	Sfp inh	FBPA coupling cs	Tau fluor counter	Tau fibril FP
CCn1nc(C)c(CCN(C)C(=O)Nc2cc(OC)c(OC)c(OC)c2)c1C	0%	/	/	0%	10%
CCOC(=O)c1nc(N)c(=O)n(-c2ccc(C)cc2)n1	12%	21%	0	-4%	0%
CCOC(=O)c1c(-c2ccc(C)o2)csc1NC(=S)NC(=O)c1ccccc1Br	?	3.5µM*	-1	-22%	-15%
O=c1c(CCc2ccccc2)nc2cnc(Oc3ccccc3)nc2n1C[C@H]1CCCO1	/	-14%	0	/	/
CCc1ccc(NC(=O)Cn2c(-c3cncs3)nc3ccccc32)cc1	-17%	/	/	-28%	-4%
Cc1cccc(NC(=O)CCCc2ccccc2)c1	/	-2%	0	/	/
Cc1ccc(/C=N/N2CCN(Cc3ccc(Cl)cc3)CC2)o1	-7%	25µM*	0	-3%	-1%
O=C(N/N=C/c1cc(Cl)cc([N+](=O)[O-])c1O)C1CC1	16µM*	24%	3	-17%	3%
COc1ccc(Cc2nc3ccc(C(=O)NCc4cc(Br)ccc4OC)cc3o2)cc1	?	/	/	?	-10%
O=S(=O)(Nc1cccc2cccnc12)c1ccccc1	/	4%	-39*!	/	/
Cc1cc(NC(=O)CSc2sc3c(O)cc(=O)[nH]c3c2C#N)ccc1Br	/	?	4	/	/
O=C(CSc1nc2ccccc2[nH]1)N1CCN(c2ccc(F)cc2)CC1	-12%	-3%	1	-8%	6%
CCS(=O)(=O)N1CCC2(CC1)OC(=O)C(C)=C2C(=O)NCc1ccc(OC)c(OC)c1	4%	/	/	4%	6%
C=CCN1c2ccccc2[C@]23C[C@@H](C(=O)OC)N(S(=O)(=O)c4ccc5c(c4)OCCN5C)C2=NC(C(=O)OC)=C(C(=O)OC)[C@H]13	1%[11.5 µM]	9%	1	-9%[11.6 µM]	-1%[11.6 µM]
COC(=O)/C=C\c1cc(O)ccc1O	?	50µM*	-8	-27%	0%
CCC1=C[C@@H]2CN(C1)Cc1c([nH]c3ccccc13)[C@@](C(=O)OC)(c1cc3c(cc1OC)N(C)[C@@H]1[C@@](O)(C(=O)OC)[C@H](OC(C)=O)[C@]4(CC)C=CCN5CC[C@]31[C@@H]54)C2	/	71µM*	/	/	/
Cc1ccccc1Nc1nc(-c2sc(NC(=O)c3ccco3)nc2C)cs1	?	14µM*	-19	?	4%
COc1ccc([N+](=O)[O-])cc1/C=N/NC(=O)/C(=C\c1cccs1)NC(=O)c1ccccc1	-4%	4%	-42*	-18%	?
Cc1cc(C)c2cc(C#N)c(SCC(=O)NCc3ccco3)nc2c1	?	22µM*	7	-1%	?
O=C(COc1ccccc1Cl)N1CCN(c2ccc([N+](=O)[O-])c(N3CCOCC3)c2)CC1	13µM*	-11%	1	?	-6%
COc1cccc(C2CC(=O)Nc3c2c(=O)nc2c(C)cccn32)c1 (stereo not drawn)	-11%	/	/	-17%	-6%
CCN1CCC(N(Cc2cccc(OC)c2)C(=O)Nc2ccc(C)cc2Cl)CC1	1%	/	/	5%	-1%
CC(C)Oc1ccc(OCCNC2CCCC2)cc1	3%	50µM*	-3	-4%	-1%
CCOc1ccccc1N(C)C(=O)NCc1noc2ccccc12	-9%	/	/	-15%	-3%
Cc1cccc(-c2nc(CSc3nncn4c3cc3oc(C)cc34)c(C)o2)c1	?	/	/	-22%	-6%
SMILES	Tau ThT inhib	Sfp inh	FBPA coupling cs	Tau fluor counter	Tau fibril FP
C=CCn1c(SCCN2C(=O)c3ccccc3C2=O)nc2scc(-c3ccccc3)c2c1=O	-2%	-12%	3	-1%	9%
Cc1cc(C)c2c(N)c(S(=O)c3ccc(C(C)(C)C)cc3)sc2n1 (stereo not drawn)	25µM*	-21%	2	?	?
O=C(O)c1ccc(O)cc1	/	2%	3	/	/
C#CCOc1ccc(/C=C2/C(=O)ON=C2C)cc1Br	/	56µM*	5	/	/
Cc1ccc(O)c(N=CC2=C(O)c3ccccc3C2=O)c1	25µM*	-27%	-9	?	?
O=c1cc(-c2ccccc2)nc2cc(-c3ccco3)[nH]n12	?	25µM*	0	-14%	0%
C/C=C\C=C/C(=O)Nc1cccc(C2=NOC3(C2)C[C@@H](C(N)=O)N(C(=O)/C=C/C=C\C)C3)c1 (stereo partly drawn)	25µM*	3.5µM*	-9	-9%	?
CC(C)=CCC/C(C)=C/CO/N=C1/C[C@@H](O)[C@@H](O)[C@@H]2[C@@H]3C(=O)N(Cc4ccccc4)C(=O)[C@H]3CC[C@@H]12	-7%[11.5 µM]	10%	-1	-10%[11.6 µM]	-5%[11.6 µM]
Cc1nc2nc(NCc3cccc(Cl)c3)[nH]n2c(=O)c1Cc1ccccc1	14%	/	/	3%	0%
NC(=O)CC(NC(=O)c1ccc(Br)cc1)c1ccc(NCc2ccc(F)cc2)c([N+](=O)[O-])c1 (stereo not drawn)	?	-6%	5	?	-1%
Cc1sc(N/N=C/c2cccnc2)nc1-c1ccccc1	?	-99%	-3	?	-2%
O=[N+]([O-])c1nn(-c2ccc3c(c2)OCCO3)n(O)c1=Nc1ccc(Cl)cc1	14µM*	-19%	0	?	?
Cc1ccc(SCc2cc(=O)c3c(=O)n(-c4ccccc4)[nH]c3[nH]2)cc1	?	71µM*	0	-26%	-18%
c1ccc2c(c1)Nc1cc3ccccc3cc1S2	2.2µM*	6%	-13	?	?
O=C(NCc1ccccc1)[C@]1(C(F)(F)F)C[C@H](CCC2CCCCC2)CCCO1	/	3%	0	/	/
CCOc1ccc(Nc2nc(Cc3nnc(SCC(=O)O)o3)cs2)cc1	?	45µM*	-6	-20%	0%
Cc1sc2nc(SCC(=O)NCc3ccco3)[nH]c(=O)c2c1C	-6%	-8%	5	7%	4%
COc1ccc(-c2cn3cccnc3n2)cc1NC(=O)c1cc(C)cc(C)c1	-19%	/	/	-17%	0%
C=CC1=C2C=C(C3CC3)N(C3CCCCC3)C=C2C(=O)C(C)(OC(=O)c2ccco2)C1=O (stereo not drawn)	-12%[11.5 µM]	-4%	-43*	-8%[11.6 µM]	-12%[11.6 µM]
